According to PubChem BioAssay AID1159580 (chemical genetic matrix, 2015):
Where “and” joins values, the source holds several entries; their conditions need not be identical. Equal entries are not always repeated. The whole screen tested about 5,500 compounds, of which about 2,000 (36%) were called active. Inconclusive results (about 18%) are left out. Cut-off read from the data, not from the text of the source: active = normalized growth mostly below about 0.91 (no sharp cut-off); inconclusive = no clear call, values can overlap the other calls; inactive = mostly above about 0.92. The list shows a part of the results.

Assay: chemical genetic growth profiling, strain panel (AID 1159580);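 note: tested at 20 µM; growth read once vehicle control cultures reached saturation at 30 °C; 1 = growth at the plate median or of vehicle wells; lower values mean less growth of the strain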
Conditions: S. cerevisiae deletion strains, growth OD

Measured: normalized growth

O=c1c(O)c(-c2ccc(O)cc2O)oc2cc(O)cc(O)c12
inactive: locus YAL013W, strain DEP1, stronger effect = lower value 1 | locus YAL021C, strain ccr4, stronger effect = lower value 0.949 | locus YAL026C, strain drs2, stronger effect = lower value 0.973 | locus YAL030W, strain snc1, stronger effect = lower value 0.99 | locus YAL040C, strain CLN3, stronger effect = lower value 1.01 | locus YBL061C, strain skt5, stronger effect = lower value 0.963 | locus YBR009C, strain hhf1, stronger effect = lower value 1 | locus YBR021W, strain FUR4, stronger effect = lower value 1.01 | locus YBR023C, strain chs3, stronger effect = lower value 1.01 | locus YBR171W, strain sec66, stronger effect = lower value 0.983 | locus YBR229C, strain ROT2, stronger effect = lower value 0.988 | locus YBR231C, strain swc5, stronger effect = lower value 0.965 | locus YBR279W, strain paf1, stronger effect = lower value 0.995 | locus YCL011C, strain gbp2, stronger effect = lower value 1 | locus YCL016C, strain dcc1, stronger effect = lower value 0.988 | locus YCL029C, strain bik1, stronger effect = lower value 1.01 | locus YCL061C, strain MRC1 (second series), stronger effect = lower value 0.986 | locus YCL061C, strain MRC1, stronger effect = lower value 0.976 | locus YCL069W, strain vba3, stronger effect = lower value 0.997 | locus YCR088W, strain abp1, stronger effect = lower value 0.991 | locus YDL005C, strain med2, stronger effect = lower value 1.01 | locus YDL035C, strain GPR1, stronger effect = lower value 0.973 | locus YDL040C, strain nat1, stronger effect = lower value 1 | locus YDL074C, strain BRE1, stronger effect = lower value 1 | locus YDL101C, strain DUN1, stronger effect = lower value 1 | locus YDL185W, strain tfp1, stronger effect = lower value 0.976 | locus YDL192W, strain arf1, stronger effect = lower value 0.974 | locus YDR001C, strain nth1, stronger effect = lower value 0.999 | locus YDR101C, strain arx1, stronger effect = lower value 1 | locus YDR137W, strain rgp1, stronger effect = lower value 1 | locus YDR150W, strain NUM1, stronger effect = lower value 0.986 | locus YDR159W, strain sac3, stronger effect = lower value 0.985 | locus YDR162C, strain NBP2, stronger effect = lower value 0.971 | locus YDR195W, strain ref2 0.964 | locus YDR297W, strain sur2, stronger effect = lower value 0.978 | locus YDR318W, strain mcm21, stronger effect = lower value 1.01 | locus YDR334W, strain swr1, stronger effect = lower value 0.956 | locus YDR335W, strain msn5, stronger effect = lower value 0.98 | locus YDR363W, strain ESC2, stronger effect = lower value 0.995 | locus YDR388W, stronger effect = lower value 0.991 | locus YDR392W, strain spt3, stronger effect = lower value 0.99 | locus YDR502C, strain sam2, stronger effect = lower value 1.02 | locus YEL003W, strain gim4, stronger effect = lower value 0.976 | locus YEL037C, strain rad23, stronger effect = lower value 0.989 | locus YEL061C, strain CIN8 (second series), stronger effect = lower value 0.992 | locus YEL061C, strain CIN8, stronger effect = lower value 0.995 | locus YER002W, strain NOP16, stronger effect = lower value 1.03 | locus YER015W, strain faa2, stronger effect = lower value 0.984 | locus YER016W, strain bim1, stronger effect = lower value 1 | locus YER110C, stronger effect = lower value 1.02 | locus YER111C, strain swi4, stronger effect = lower value 0.954 | locus YER155C, strain BEM2 (second series), stronger effect = lower value 0.977 | locus YER155C, strain BEM2, stronger effect = lower value 1.01 | locus YER167W, strain BCK2, stronger effect = lower value 0.996 | locus YFR010W, strain ubp6, stronger effect = lower value 0.916 | locus YGL078C, strain dbp3, stronger effect = lower value 1.01 | locus YGL086W, strain mad1, stronger effect = lower value 1.06 | locus YGL167C, strain pmr1, stronger effect = lower value 0.98 | locus YGL173C, strain kem1, stronger effect = lower value 0.947 | locus YGL227W, strain vid30, stronger effect = lower value 1.01 | locus YGL240W, strain doc1, stronger effect = lower value 1 | locus YGL248W, strain PDE1, stronger effect = lower value 0.966 | locus YGL253W, strain hxk2, stronger effect = lower value 0.994 | locus YGR078C, strain PAC10, stronger effect = lower value 0.97 and 1.01 | locus YGR135W, strain pre9, stronger effect = lower value 0.991 | locus YHR013C, strain ard1, stronger effect = lower value 0.962 | locus YHR027C, strain rpn1, stronger effect = lower value 0.973 | locus YHR030C, strain SLT2, stronger effect = lower value 0.993 and 0.957 | locus YHR079C, strain IRE1 (second series), stronger effect = lower value 1.02 | locus YHR079C, strain IRE1, stronger effect = lower value 0.968 | locus YHR094C, strain hxt1, stronger effect = lower value 1.02 | locus YHR129C, strain ARP1, stronger effect = lower value 0.973 | locus YHR142W, strain chs7, stronger effect = lower value 0.945 | locus YHR200W, strain rpn10, stronger effect = lower value 0.994 | locus YIL066C, strain RNR3, stronger effect = lower value 0.943 | locus YIL073C, strain SPO22, stronger effect = lower value 1.08 | locus YIL125W, strain kgd1, stronger effect = lower value 0.999 | locus YIR030C, strain dcg1, stronger effect = lower value 1.02 | locus YJL092W, strain hpr5, stronger effect = lower value 0.996 | locus YJL095W, strain BCK1 (second series), stronger effect = lower value 0.964 | locus YJL095W, strain BCK1, stronger effect = lower value 0.986 and 0.988 | locus YJL115W, strain asf1, stronger effect = lower value 0.994 | locus YJL129C, strain trk1, stronger effect = lower value 1.02 | locus YJL134W, strain LCB3, stronger effect = lower value 1.02 | locus YJL154C, strain vps35, stronger effect = lower value 1.02 | locus YJL164C, strain tpk1, stronger effect = lower value 0.975 | locus YJL166W, strain qcr8, stronger effect = lower value 0.984 | locus YJL168C, strain set2, stronger effect = lower value 1 | locus YJL187C, strain SWE1 (second series), stronger effect = lower value 0.966 | locus YJR043C, strain POL32, stronger effect = lower value 0.956 | locus YJR066W, strain TOR1, stronger effect = lower value 0.935 | locus YJR075W, strain HOC1, stronger effect = lower value 1.01
active: locus YDR069C, strain doa4, stronger effect = lower value 0.857
